# Experimental data published in publication PMC7862700, “An all-to-all approach to the identification of sequence-specific readers for epigenetic DNA modifications on cytosine”.
# Experiments:
# Assay in all cases: DAPPL (digital affinity profiling via proximity ligation, sequencing); 10 mM Tris-HCl pH 7.5, 50 mM NaCl, 1 mM DTT, 4% glycerol, room temperature, 30 min; GST-TFs on glutathione beads, 16-mer random dsDNA library, 0.1% formaldehyde crosslink after washing; high values mean tight binding
# FLI1 = target: T1, FLI1 (Homo sapiens, UniProt Q01543 1-452); settings: protein: recombinant; tags: N-terminal GST; dsDNA, one strand shown
# T1 sequence: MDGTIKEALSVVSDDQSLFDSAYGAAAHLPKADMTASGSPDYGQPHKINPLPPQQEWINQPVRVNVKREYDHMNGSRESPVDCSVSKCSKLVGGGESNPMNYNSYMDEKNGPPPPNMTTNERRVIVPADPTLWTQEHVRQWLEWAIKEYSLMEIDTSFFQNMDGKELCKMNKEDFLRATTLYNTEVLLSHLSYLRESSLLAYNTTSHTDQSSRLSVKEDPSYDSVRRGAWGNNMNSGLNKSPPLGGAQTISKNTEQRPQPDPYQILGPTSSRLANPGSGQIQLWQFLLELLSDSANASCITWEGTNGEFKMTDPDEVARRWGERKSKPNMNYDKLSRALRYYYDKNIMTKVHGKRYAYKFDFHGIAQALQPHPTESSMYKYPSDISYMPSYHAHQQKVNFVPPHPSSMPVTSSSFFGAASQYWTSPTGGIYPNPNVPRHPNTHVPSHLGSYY
# Method in brief: (§1)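 Human transcription factors carrying a GST fusion were produced in yeast, bound to glutathione beads, tagged with DNA barcodes and pooled together with a tag-only sample. Each pool was held with 200 nmole of a random double-stranded 16-mer DNA library in Tris/NaCl/DTT/glycerol buffer for 30 min at room temperature, then washed, crosslinked in 0.1% formaldehyde, proximity-ligated with BsaI/T4 ligase (1 h, 37 °C), PCR-amplified and sequenced on an Illumina NextSeq500. Binding signal is the read frequency of each hexamer for a given factor divided by its frequency in the tag-only sample.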
# ELK1 = target: T2, ELK1 (Homo sapiens, UniProt P19419 1-428); settings: protein: recombinant; tags: N-terminal GST; dsDNA, one strand shown
# T2 sequence: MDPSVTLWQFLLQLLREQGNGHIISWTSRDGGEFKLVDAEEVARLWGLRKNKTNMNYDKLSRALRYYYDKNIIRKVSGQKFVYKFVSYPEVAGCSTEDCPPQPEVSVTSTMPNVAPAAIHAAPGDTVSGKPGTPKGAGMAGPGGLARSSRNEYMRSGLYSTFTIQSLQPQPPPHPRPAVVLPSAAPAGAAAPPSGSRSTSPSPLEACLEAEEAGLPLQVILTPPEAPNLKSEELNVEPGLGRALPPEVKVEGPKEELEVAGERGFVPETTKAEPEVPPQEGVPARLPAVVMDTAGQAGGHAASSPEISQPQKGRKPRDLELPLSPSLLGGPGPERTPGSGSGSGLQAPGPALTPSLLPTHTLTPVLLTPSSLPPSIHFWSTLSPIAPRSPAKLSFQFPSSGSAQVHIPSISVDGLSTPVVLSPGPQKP
# Method in brief: as §1
# GABPA = target: T3, GABPA (Homo sapiens, UniProt Q06546 1-454); settings: protein: recombinant; tags: N-terminal GST; dsDNA, one strand shown
# T3 sequence: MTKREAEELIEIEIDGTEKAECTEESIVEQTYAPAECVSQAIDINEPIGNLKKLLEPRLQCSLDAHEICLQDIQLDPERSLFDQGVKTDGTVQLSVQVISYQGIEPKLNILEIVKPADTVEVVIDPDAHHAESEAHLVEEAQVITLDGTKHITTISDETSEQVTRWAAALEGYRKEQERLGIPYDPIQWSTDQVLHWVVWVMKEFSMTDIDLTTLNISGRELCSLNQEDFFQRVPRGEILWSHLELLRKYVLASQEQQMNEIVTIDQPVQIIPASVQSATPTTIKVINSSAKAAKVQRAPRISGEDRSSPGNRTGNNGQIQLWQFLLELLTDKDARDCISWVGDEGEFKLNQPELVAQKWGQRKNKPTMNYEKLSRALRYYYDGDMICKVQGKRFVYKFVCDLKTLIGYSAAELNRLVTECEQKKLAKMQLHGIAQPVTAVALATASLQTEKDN
# Method in brief: as §1
# ERG = target: T4, ERG (Homo sapiens, UniProt P11308 1-479); settings: protein: recombinant; tags: N-terminal GST; dsDNA, one strand shown
# T4 sequence: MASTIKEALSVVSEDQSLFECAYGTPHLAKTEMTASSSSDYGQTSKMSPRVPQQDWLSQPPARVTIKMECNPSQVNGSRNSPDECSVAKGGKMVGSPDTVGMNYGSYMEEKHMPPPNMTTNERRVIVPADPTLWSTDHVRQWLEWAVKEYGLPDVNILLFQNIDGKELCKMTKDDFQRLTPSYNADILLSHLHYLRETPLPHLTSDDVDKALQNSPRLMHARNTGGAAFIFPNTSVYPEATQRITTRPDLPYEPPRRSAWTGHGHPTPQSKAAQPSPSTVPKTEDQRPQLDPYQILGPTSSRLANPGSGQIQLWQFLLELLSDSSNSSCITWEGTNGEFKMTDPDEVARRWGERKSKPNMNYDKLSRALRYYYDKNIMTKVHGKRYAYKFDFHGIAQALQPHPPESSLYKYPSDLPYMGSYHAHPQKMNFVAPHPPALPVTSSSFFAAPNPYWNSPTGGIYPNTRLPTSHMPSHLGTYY
# Method in brief: as §1
# ELF1 = ELF1 (Homo sapiens, UniProt P32519 1-619); settings: protein: recombinant; tags: N-terminal GST; dsDNA, one strand shown
# Method in brief: as §1
# EHF = target: T5, EHF (Homo sapiens, UniProt Q9NZC4 1-300); settings: protein: recombinant; tags: N-terminal GST; dsDNA, one strand shown
# T5 sequence: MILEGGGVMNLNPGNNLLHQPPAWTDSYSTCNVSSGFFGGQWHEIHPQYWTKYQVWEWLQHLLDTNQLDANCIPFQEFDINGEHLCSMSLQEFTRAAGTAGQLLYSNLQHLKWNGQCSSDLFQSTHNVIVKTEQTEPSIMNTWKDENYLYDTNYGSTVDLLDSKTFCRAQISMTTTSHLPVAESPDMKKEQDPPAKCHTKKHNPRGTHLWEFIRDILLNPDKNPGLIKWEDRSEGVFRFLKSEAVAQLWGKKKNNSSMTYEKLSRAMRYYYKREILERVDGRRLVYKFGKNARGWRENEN
# Method in brief: as §1
# SPI1 = SPI1 (Homo sapiens, UniProt P17947 1-270); settings: protein: recombinant; tags: N-terminal GST; dsDNA, one strand shown
# Method in brief: as §1
# SPIB = SPIB (Homo sapiens, UniProt Q01892 1-262); settings: protein: recombinant; tags: N-terminal GST; dsDNA, one strand shown
# Method in brief: as §1
# ELK3 = target: T6, ELK3 (Homo sapiens, UniProt P41970 1-407); settings: protein: recombinant; tags: N-terminal GST; dsDNA, one strand shown
# T6 sequence: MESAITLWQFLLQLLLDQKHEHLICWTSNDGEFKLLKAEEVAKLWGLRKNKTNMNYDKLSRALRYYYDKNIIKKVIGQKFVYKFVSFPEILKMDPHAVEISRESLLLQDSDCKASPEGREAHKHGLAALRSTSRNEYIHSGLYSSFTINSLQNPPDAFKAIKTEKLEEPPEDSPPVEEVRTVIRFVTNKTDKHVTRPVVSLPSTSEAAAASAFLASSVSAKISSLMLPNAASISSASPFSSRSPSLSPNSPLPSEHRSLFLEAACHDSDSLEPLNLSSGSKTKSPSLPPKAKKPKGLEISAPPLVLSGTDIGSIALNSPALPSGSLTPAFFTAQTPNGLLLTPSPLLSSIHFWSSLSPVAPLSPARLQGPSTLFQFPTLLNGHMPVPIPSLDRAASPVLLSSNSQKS
# Method in brief: as §1
# FEV = target: T7, FEV (Homo sapiens, UniProt Q99581 1-238); settings: protein: recombinant; tags: N-terminal GST; dsDNA, one strand shown
# T7 sequence: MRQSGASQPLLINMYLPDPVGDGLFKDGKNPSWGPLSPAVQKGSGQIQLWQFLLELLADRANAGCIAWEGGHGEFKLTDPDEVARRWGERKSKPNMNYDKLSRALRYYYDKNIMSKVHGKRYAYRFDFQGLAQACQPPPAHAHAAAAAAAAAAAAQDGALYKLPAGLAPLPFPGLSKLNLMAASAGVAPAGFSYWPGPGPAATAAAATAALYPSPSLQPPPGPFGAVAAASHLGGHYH
# Method in brief: as §1
# ETV5 = ETV5 (Homo sapiens, UniProt P41161 1-510); settings: protein: recombinant; tags: N-terminal GST; dsDNA, one strand shown
# Method in brief: as §1
# HSF1 = HSF1 (Homo sapiens, UniProt Q00613 1-529); settings: protein: recombinant; tags: N-terminal GST; chain copies: 3; dsDNA, one strand shown
# Method in brief: as §1
# SPIC = target: T8, SPIC (Homo sapiens, UniProt Q8N5J4 1-248); settings: protein: recombinant; tags: N-terminal GST; dsDNA, one strand shown
# T8 sequence: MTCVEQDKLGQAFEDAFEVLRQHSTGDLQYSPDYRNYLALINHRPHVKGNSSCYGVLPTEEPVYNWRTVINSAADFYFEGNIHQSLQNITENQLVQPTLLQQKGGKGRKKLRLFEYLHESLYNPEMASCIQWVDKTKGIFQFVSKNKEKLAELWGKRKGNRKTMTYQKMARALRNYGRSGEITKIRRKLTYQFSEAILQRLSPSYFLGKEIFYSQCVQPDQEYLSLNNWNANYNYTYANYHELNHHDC
# Method in brief: as §1
# ELF4 = ELF4 (Homo sapiens, UniProt Q99607 1-663); settings: protein: recombinant; tags: N-terminal GST; dsDNA, one strand shown
# Method in brief: as §1
# ELK4 = target: T9, ELK4 (Homo sapiens, UniProt P28324-2 1-405); settings: protein: recombinant; tags: N-terminal GST; dsDNA, one strand shown
# T9 sequence: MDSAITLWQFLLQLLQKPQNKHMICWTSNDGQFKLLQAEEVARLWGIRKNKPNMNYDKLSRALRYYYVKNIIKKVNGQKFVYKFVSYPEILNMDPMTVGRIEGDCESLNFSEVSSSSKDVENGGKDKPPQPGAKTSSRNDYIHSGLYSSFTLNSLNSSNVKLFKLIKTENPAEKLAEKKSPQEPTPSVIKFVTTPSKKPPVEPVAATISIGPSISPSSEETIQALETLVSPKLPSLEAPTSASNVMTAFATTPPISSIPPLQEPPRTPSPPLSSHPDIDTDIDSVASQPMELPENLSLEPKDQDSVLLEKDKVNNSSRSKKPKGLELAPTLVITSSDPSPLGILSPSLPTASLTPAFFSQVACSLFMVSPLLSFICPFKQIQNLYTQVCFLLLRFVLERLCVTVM
# Method in brief: as §1
# ETV2 = target: T10, ETV2 (Homo sapiens, UniProt O00321 1-342); settings: protein: recombinant; tags: N-terminal GST; dsDNA, one strand shown
# T10 sequence: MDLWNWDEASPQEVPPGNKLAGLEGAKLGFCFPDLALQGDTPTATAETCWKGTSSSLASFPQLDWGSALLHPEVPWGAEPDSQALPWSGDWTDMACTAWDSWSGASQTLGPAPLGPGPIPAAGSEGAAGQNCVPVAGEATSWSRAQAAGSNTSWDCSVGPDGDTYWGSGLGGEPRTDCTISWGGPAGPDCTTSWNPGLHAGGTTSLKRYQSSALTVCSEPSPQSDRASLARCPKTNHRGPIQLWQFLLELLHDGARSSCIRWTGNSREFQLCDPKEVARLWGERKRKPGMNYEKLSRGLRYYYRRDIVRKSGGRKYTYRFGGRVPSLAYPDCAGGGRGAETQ
# Method in brief: as §1
# ELF3 = target: T11, ELF3 (Homo sapiens, UniProt P78545 1-371); settings: protein: recombinant; tags: N-terminal GST; dsDNA, one strand shown
# T11 sequence: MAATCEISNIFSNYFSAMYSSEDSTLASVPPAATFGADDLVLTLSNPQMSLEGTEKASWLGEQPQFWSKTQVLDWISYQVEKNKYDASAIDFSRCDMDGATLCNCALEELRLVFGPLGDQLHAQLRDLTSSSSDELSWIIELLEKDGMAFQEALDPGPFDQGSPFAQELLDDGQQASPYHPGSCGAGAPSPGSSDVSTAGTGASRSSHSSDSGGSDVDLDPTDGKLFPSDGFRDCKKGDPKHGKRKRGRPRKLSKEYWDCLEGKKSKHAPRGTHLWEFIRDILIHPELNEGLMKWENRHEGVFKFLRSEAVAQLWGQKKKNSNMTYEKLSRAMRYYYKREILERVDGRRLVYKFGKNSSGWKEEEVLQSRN
# Method in brief: as §1
# CRX = CRX (Homo sapiens, UniProt O43186 1-299); settings: protein: recombinant; tags: N-terminal GST; dsDNA, one strand shown
# Method in brief: as §1
# ETV1 = ETV1 (Homo sapiens, UniProt P50549 1-477); settings: protein: recombinant; tags: N-terminal GST; dsDNA, one strand shown
# Method in brief: as §1
# Sequence of HSF1 (Q00613 whole entry): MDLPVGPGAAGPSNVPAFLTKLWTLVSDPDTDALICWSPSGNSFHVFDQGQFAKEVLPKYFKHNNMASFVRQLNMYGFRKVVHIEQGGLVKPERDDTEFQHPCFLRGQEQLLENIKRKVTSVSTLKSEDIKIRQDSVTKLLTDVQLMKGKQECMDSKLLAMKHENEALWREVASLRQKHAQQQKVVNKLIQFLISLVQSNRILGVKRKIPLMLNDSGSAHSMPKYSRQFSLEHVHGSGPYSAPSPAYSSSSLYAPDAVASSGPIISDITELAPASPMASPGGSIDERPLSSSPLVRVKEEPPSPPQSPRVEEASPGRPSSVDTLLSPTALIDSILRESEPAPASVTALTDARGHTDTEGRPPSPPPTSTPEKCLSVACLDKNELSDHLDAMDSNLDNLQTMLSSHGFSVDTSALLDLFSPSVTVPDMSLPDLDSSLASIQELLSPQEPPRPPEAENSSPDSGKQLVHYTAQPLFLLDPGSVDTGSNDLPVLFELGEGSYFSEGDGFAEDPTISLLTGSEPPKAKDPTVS
# Sequence of ELF1 (P32519 whole entry): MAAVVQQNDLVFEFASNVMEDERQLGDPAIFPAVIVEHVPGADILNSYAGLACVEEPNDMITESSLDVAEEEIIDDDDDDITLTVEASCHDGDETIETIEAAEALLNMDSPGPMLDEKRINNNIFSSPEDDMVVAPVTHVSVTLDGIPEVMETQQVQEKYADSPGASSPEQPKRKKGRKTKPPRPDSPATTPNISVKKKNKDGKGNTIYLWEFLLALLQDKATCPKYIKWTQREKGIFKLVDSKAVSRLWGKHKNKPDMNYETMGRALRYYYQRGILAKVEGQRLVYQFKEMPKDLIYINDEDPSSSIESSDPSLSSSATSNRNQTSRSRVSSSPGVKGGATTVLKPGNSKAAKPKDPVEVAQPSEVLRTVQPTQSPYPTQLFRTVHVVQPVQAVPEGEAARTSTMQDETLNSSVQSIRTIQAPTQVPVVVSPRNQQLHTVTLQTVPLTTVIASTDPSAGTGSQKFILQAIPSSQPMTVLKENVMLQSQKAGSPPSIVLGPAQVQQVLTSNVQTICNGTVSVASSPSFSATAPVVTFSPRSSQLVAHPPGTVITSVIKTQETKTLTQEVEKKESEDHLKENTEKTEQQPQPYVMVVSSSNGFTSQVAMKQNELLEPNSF
# Sequence of ELF4 (Q99607 whole entry): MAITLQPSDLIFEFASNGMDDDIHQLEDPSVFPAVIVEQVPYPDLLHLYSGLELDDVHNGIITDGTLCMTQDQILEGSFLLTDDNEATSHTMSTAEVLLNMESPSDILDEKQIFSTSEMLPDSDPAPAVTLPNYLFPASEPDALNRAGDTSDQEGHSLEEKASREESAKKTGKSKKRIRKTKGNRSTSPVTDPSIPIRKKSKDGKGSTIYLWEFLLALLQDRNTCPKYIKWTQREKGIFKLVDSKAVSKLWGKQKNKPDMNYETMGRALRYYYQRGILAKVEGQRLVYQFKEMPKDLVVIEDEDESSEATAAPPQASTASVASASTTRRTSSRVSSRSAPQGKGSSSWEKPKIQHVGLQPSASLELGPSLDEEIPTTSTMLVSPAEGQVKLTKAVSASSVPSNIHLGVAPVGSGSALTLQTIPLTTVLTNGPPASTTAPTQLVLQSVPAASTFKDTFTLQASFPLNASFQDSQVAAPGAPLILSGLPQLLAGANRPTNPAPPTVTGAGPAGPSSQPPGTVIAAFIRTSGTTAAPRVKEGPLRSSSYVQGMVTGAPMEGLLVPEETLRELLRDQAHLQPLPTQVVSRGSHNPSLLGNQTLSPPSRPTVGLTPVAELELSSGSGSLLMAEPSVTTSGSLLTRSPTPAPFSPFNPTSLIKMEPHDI
# Sequence of ETV5 (P41161 whole entry): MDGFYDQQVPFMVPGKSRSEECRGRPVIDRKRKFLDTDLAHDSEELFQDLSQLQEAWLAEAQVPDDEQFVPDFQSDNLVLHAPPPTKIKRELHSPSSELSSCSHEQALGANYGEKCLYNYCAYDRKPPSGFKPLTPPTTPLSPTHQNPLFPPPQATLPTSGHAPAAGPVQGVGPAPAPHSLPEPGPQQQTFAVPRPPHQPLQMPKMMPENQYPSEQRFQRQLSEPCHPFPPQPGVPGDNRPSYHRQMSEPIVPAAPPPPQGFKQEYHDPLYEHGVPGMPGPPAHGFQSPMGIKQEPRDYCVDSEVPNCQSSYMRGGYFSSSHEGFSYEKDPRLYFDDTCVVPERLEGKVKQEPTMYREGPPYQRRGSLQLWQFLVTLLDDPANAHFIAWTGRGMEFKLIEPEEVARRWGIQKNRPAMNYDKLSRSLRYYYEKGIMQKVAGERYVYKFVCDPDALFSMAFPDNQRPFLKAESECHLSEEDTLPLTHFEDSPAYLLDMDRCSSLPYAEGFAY
# Sequence of CRX (O43186 whole entry): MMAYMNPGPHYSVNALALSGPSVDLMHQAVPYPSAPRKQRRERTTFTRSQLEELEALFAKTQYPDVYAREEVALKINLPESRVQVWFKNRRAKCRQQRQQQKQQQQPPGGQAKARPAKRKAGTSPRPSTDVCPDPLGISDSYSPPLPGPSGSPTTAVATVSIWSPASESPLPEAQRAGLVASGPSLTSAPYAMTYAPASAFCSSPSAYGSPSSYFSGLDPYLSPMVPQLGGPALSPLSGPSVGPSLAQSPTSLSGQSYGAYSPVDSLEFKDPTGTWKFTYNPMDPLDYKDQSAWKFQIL
# Sequence of SPIB (Q01892 whole entry): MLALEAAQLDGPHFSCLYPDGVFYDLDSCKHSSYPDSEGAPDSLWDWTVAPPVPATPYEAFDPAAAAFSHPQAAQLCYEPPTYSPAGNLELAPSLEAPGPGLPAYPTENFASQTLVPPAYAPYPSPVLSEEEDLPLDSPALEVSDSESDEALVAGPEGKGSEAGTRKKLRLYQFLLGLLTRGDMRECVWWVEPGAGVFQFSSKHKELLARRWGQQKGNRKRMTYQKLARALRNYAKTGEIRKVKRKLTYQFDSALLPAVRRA
# Sequence of ETV1 (P50549 whole entry): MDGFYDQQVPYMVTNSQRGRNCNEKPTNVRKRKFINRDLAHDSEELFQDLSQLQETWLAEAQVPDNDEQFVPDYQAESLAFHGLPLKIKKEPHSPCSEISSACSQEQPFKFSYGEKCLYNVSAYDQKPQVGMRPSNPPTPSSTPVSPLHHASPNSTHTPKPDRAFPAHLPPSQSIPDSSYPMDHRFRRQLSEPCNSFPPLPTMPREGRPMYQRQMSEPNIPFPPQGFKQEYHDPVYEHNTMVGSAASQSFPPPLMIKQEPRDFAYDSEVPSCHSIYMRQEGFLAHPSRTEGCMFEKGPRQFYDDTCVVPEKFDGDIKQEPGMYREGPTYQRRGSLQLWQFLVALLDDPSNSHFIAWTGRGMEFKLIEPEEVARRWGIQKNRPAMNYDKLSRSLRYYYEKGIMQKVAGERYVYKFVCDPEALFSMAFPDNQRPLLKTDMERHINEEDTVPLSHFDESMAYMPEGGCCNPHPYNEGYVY
sequence,measurement,setting,value
TACACT,binding signal,FLI1,"1.41 fold enrichment (6-mer frequency, TF over GST control)"
same,binding signal,ELK1,"1.57 fold enrichment (6-mer frequency, TF over GST control)"
same,binding signal,GABPA,"1.51 fold enrichment (6-mer frequency, TF over GST control)"
same,binding signal,ERG,"1.58 fold enrichment (6-mer frequency, TF over GST control)"
same,binding signal,ELF1,"1.5 fold enrichment (6-mer frequency, TF over GST control)"
same,binding signal,EHF,"1.62 fold enrichment (6-mer frequency, TF over GST control)"
same,binding signal,SPI1,"1.54 fold enrichment (6-mer frequency, TF over GST control)"
same,binding signal,SPIB,"1.5 fold enrichment (6-mer frequency, TF over GST control)"
same,binding signal,ELK3,"1.51 fold enrichment (6-mer frequency, TF over GST control)"
same,binding signal,FEV,"1.5 fold enrichment (6-mer frequency, TF over GST control)"
same,binding signal,ETV5,"1.5 fold enrichment (6-mer frequency, TF over GST control)"
same,binding signal,HSF1,"1.31 fold enrichment (6-mer frequency, TF over GST control)"
same,binding signal,SPIC,"1.58 fold enrichment (6-mer frequency, TF over GST control)"
same,binding signal,ELF4,"1.42 fold enrichment (6-mer frequency, TF over GST control)"
same,binding signal,ELK4,"1.53 fold enrichment (6-mer frequency, TF over GST control)"
same,binding signal,ETV2,"1.46 fold enrichment (6-mer frequency, TF over GST control)"
same,binding signal,ELF3,"1.36 fold enrichment (6-mer frequency, TF over GST control)"
same,binding signal,CRX,"1.35 fold enrichment (6-mer frequency, TF over GST control)"
same,binding signal,ETV1,"1.59 fold enrichment (6-mer frequency, TF over GST control)"
